Reference: PubChem BioAssay AID1345082 (National Center for Advancing Translational Sciences (NCATS), 2018)
Hit rate of the full screen: of about 94,000 compounds, about 4,000 (4.3%) were called active. Roughly 29% stayed inconclusive and do not appear here. Many of the other results were omitted from the sample, so actives are more common in it than they were. Unmarked numbers belong to inactive results. Calls come from the whole dose curve; as a rule, active = well fitted inhibition curve with a large enough effect; inconclusive = small, poorly fitted or top-dose-only effect; inactive = no such curve, though single readings can be large or run the other way.

Experiment: Cytotoxic Profiling in NIH 3T3 Cell Line of Diverse Libraries Using Quantitative High-Throughput Screening; note: nearly all actives have a fitted effect of over 55% in size
Details: NIH 3T3 viability, CellTiter-Glo ATP luminescence, 48-72 h; series mostly up to 96.7 µM; activity change, negative = cytotoxicity: at the top concentration
From the text: Cell-based phenotypic screening is a commonly used approach to discover biological pathways, novel drug targets, chemical probes and high-quality hit-to-lead molecules. Many hits identified from high-throughput screening campaign are ruled out through a series of follow-up potency, selectivity/specificity, and cytotoxicity assays. Prioritization of molecules with little or no cytotoxicity for a more in-depth downstream evaluation influence the future direction of projects, so cytotoxicity profiling of the screening libraries at early stage is essential for increasing the likelihood of candidate success. In this study, we analyzed results from a cell-based cytotoxicity screening campaign, comprising nearly 10,000 compounds in NCATS annotated libraries, and over 100,000 compounds in a diversity library, evaluated in four normal cell lines (HEK 293, NIH 3T3, CRL-7250 and HaCat) and a cancer cell line (KB 3-1, a HeLa subline) with overall screening outcomes, hit rates, pan-activity and selectivity. For the annotated library, we also examined the primary targets and mechanistic pathways regularly associated with cell death. To our knowledge, this is the first study to use high-throughput screening to profile large libraries for cytotoxicity assessment in both normal and cancer cell lines. In summary, the results generated here constitutes a valuable resource for the scientific community and provides insight on identifying cytotoxic compounds with particular mechanisms of action, and prioritizing compounds with suitable cytotoxicity profile for further evaluation.
NIH 3T3 cells were seeded into white 1536-well plates using a Multidrop Combi peristaltic dispenser (ThermoFisher, Waltham, MA) at a density of 400 cells/well in 5 uL of medium respectively. A pintool (Kalypsys) was used to transfer 23 nL of compound solution to the 1536-well assay plates. After 48 or 72 hr incubation at 37 degree Celsius, 5% CO2 and 95% humidity, 2.5 uL of CellTiter-Glo (Promega) was dispensed into each well using a dispenser (Aspect Automation, St. Paul, MN) with solenoid valves (Lee Valves, Westbrook CT). Plates were left at room temperature for 10 min before imaging the ATP-coupled luminescence using a ViewLux microplate imager (PerkinElmer, Waltham, MA).
% is set by controls: 0 for no effect and ±100 for the full control effect; potency is the fitted concentration of half-maximal effect.

Row | Structure (SMILES) | activity change, negative = cytotoxicity | Potency | outcome
1 | Cn1nc(-c2cccs2)cc1[C@H]1CN2CC[C@H]1C[C@@H]2CNC(=O)Nc1ccccc1 | – | 100 µM (active) | –
2 | O=C1NC2(Cc3ccccc31)CN(CC1CC1)C2 | 0.241% [at 174 µM] | – | –
3 | O=C(Cc1ccc(F)cc1)N1CCN(C2CCN(Cc3cccnc3)C2=O)CC1 (stereo not given) | -13.6% | – | –
4 | CCC(=O)N1CCC2(CC1)c1nccn1-c1ccccc1CN2CC(C)C | -8.23% | – | –
5 | Cc1nc(-c2ccccc2)cc([C@H]2CN3CC[C@H]2C[C@@H]3CNC2CCN(C)CC2)n1 | – | 56.2 µM (active) | –
6 | CCCNC(=O)OC[C@H]1C[C@@H]2CCN1C[C@@H]2c1cc(-c2ccc(OC)c(OC)c2)nn1C | -28.8% | – | –
7 | COc1ccc([C@@H]2CN(C(=O)c3c(C)noc3C)[C@@H]3C4CCN(CC4)[C@@H]32)cc1 | -2.69% | – | –
8 | Cn1nc(-c2cccs2)cc1[C@H]1CN2CC[C@H]1C[C@@H]2CNC(=O)CCCC(=O)O | – | – | inactive [at 174 µM]
9 | CC(C)N1CC2CCC(C1)N2C(=O)N1CCCC1 | 0.693% [at 138 µM] | – | –
10 | COc1ccc(-c2cc([C@H]3CN4CC[C@H]3C[C@@H]4CNC(=O)c3ccccc3)n(C)n2)cc1OC | -22.8% | – | –
11 | COc1cc2c(cc1OC1CCCC1)NC(=O)C21CCN(C(=O)c2ccnn2C)CC1 | -19.9% [at 138 µM] | – | –
12 | CC1=NOC2(CCN(Cc3cncs3)C2)C1 (stereo not given) | – | – | inactive [at 138 µM]
13 | COc1cc2c(cc1OCc1ccccc1)NC(=O)C21CCN(C(=O)C(C)C)CC1 | – | 14.1 µM (active) | –
14 | CN(C)[C@@H]1CN(C(=O)Cc2ccc(F)cc2)C[C@H]1CO | 1.09% | – | –
15 | COc1ccccc1-c1cc([C@H]2CN3CC[C@H]2C[C@@H]3CNC(C)=O)n(C)n1 | – | – | inactive [at 174 µM]
16 | O=[S+]1([O-])NCC2(CCN(Cc3cccnc3)C2)Oc2ncccc21 (stereo not given) | – | – | inactive
17 | COc1ccc(C(=O)NC[C@H]2C[C@@H]3CCN2C[C@@H]3c2cc(-c3ccccc3)nn2C)cc1 | – | 89.1 µM (active) | –
18 | Cc1ccc(S(=O)(=O)NC[C@H]2C[C@@H]3CCN2C[C@@H]3CN2CCN(c3ncccn3)CC2)cc1 | -13.2% | – | –
19 | CCCSc1ncc(CN2CC[C@H]3CNC[C@H]32)cn1 | -19.6% | – | –
20 | COc1cc2c(cc1OCc1ccccc1)NC(=O)C21CCN(CCC(C)C)CC1 | – | 89.1 µM (active) | –
21 | O=C([C@H]1CN2CCC1C[C@@H]2Cn1cc(-c2ccccc2)nn1)N1CCOCC1 (stereo not given in full) | 1.2% [at 174 µM] | – | –
22 | Cc1nc(-c2ccccc2)cc([C@H]2CN3CC[C@H]2C[C@@H]3CNC2CCOCC2)n1 | – | 31.6 µM (active) | –
23 | COc1cc2c(cc1-c1ccncc1)NC(=O)C21CCN(C(C)=O)CC1 | – | 28.2 µM (active) | –
24 | O=C1NC2(Cc3ccccc31)CN(Cc1ccncc1)C2 | -1.85% [at 138 µM] | – | –
25 | CN(C)C(=O)[C@H]1CN2CCC1C[C@@H]2Cn1cc(-c2ccc(-c3ccccc3)cc2)nn1 (stereo not given in full) | -19.8% [at 174 µM] | – | –
